Laboratory results reported in PubChem BioAssay AID651661 (Broad Institute, 2012).
The campaign covered roughly 350,000 compounds. About 2,300 (0.66%) were called active. This excerpt belongs to a sample that is enriched for actives. Values without a mark were called inactive.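 How the source made its calls: active means mean inhibition of at least 50% after viability correction, with every replicate also passing that limit; inconclusive means mean reaches 50% but only one of two replicates passes; inactive means the rest.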

Assay: blockers of EWS/Fli transcriptional output – A673 cells, NR0B1 luciferase, luminescence, MLPCN library, primary screen (AID 651661);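 further: firefly luciferase signal divided by Alamar Blue viability fluorescence both relative to DMSO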
Conditions: A673 NR0B1-luciferase reporter, viability-normalised; at 12.6 µM; active compounds read high

| Compound | inhibition |
| --- | --- |
| C[C@H](CO)N1C[C@H](C)[C@@H](CN(C)Cc2ccc(Cl)c(Cl)c2)Oc2ccc(NC(=O)Nc3ccc(C(F)(F)F)cc3)cc2CC1=O | 72.5% (active) |
| CCCN1C[C@@H](C)[C@@H](OC)CN(C)C(=O)c2ccc(NC(=O)c3ccc(F)cc3)cc2OC[C@@H]1C | -2.15% |
| C[C@@H]1CN([C@H](C)CO)C(=O)c2cc(NC(=O)Nc3ccccc3)ccc2O[C@@H](C)CCCCO[C@H]1CN(C)Cc1ccc(C(F)(F)F)cc1 | 71.6% (active) |
| CC(C)NC(=O)N(C)C[C@H]1Oc2ccc(NC(=O)CCCCCC(=O)Nc3ccccc3N)cc2CC(=O)N([C@@H](C)CO)C[C@H]1C | -5.03% |
| O=C(CC1CC1)N1[C@@H]2CN(S(=O)(=O)c3ccc(F)cc3)c3ccccc3[C@@H]2[C@@H]1CO | 2.01% |
| CC1(C(=O)NCc2ccc(F)c(F)c2)Cc2c(-c3ccc4c(c3)OCO4)ccnc2O1 (stereo not given) | 60.1% (active) |
| C[C@H]1CN([C@@H](C)CO)C(=O)Cc2cc(NC(=O)C3CC3)ccc2O[C@H]1CN(C)S(=O)(=O)c1ccc(Cl)cc1 | 52.2% (active) |
| CC(=O)N1[C@H](C(=O)N(C)C)[C@@H](CO)[C@@H]2Cn3c(ccc(-c4ccccc4)c3=O)[C@@H]21 | 0.262% |
| COc1ccc(S(=O)(=O)N(C)C[C@@H]2Oc3ccc(NC(=O)C4CC4)cc3CC(=O)N([C@@H](C)CO)C[C@H]2C)cc1 | -1.28% |
| COc1ccc(-c2nc(-c3ccccc3)no2)c(OC)c1 | 77.6% (active) |
| Cc1ccc(-c2cn3cc(C)ccc3n2)cc1 | 66.7% (active) |
| CCCC(=O)N1CC2(C1)CN(C(=O)COC)[C@@H](CO)c1c2c2ccc(OC)cc2n1C | 23.9% |
| CO[C@@H]1CN(C)C(=O)c2ccc(NC(=O)NC(C)C)cc2OC[C@@H](C)N(Cc2ccc(-c3ccccn3)cc2)C[C@H]1C | 0.576% |
| CN(CC(=O)NCc1ccc2c(c1)OCO2)CC(=O)Nc1ccc(F)c(F)c1F | 3.77% |
| O=C(NCc1ccncn1)[C@@H]1[C@@H](CO)[C@@H]2Cn3c(ccc(-c4ccc(F)cc4)c3=O)[C@@H]2N1CC1CC1 | 5.67% |
| COc1ccc(OC)c(NC(=O)c2sc3nc(C)cc(C)c3c2N)c1 | -6% |
| CCS(=O)(=O)N1CC2(C1)CN(S(=O)(=O)c1ccccc1)[C@H](CO)c1c2c2ccc(OC)cc2n1C | -5.22% |
| CO[C@@H]1CN(C)C(=O)c2ccc(NC(=O)Nc3c(C)noc3C)cc2OC[C@@H](C)NC[C@H]1C | 1.67% |
| COc1ccccc1-c1cc(NC(C)=O)c2ncc(-c3ccc(F)cc3)n2c1 | 13.6% |
| COC(=O)C[C@@H]1C[C@H]2c3cc(NC(=O)Nc4ccc(F)cc4)ccc3O[C@H]2[C@@H](CO)O1 | 6.58% |
| COc1ccc(CNC(=O)C[C@@H]2C=C[C@@H](NC(=O)c3ccc4c(c3)OCO4)[C@@H](CO)O2)cc1 | -0.519% |
| CC(=O)Nc1cccc(-c2ccnc3c2CC(C)(C(=O)NCc2ccccc2)O3)c1 (stereo not given) | 56.4% (active) |
| COc1ccc(NC(=O)C2Cc3c(-c4ccc(Cl)cc4)ccnc3O2)cc1 (stereo not given) | -1.76% |
| O=C(CSc1ncn[nH]1)Nc1ccc(Br)cc1Br | -25.6% |

| Compound | inhibition |
| --- | --- |
| O=C(C1CCC1)N1CCN(c2ccccc2)CC1 | -2.08% |
| C[C@@H]1CN([C@H](C)CO)C(=O)Cc2cc(NC(=O)CCCCCC(=O)Nc3ccccc3N)ccc2O[C@H]1CN(C)S(=O)(=O)c1ccc(F)cc1 | -11% |
| CCCc1cc(=O)[nH]c(SCC(=O)c2c(N)n(CC(C)C)c(=O)n(C)c2=O)n1 | 61.7% (active) |
| CC(OC(=O)c1ccc(Cl)cc1O)C(=O)NCCC1=CCCCC1 (stereo not given) | 1.44% |
| Cc1nc2ccccc2n1CC(=O)N/N=C/c1cccs1 | 3.45% |
| CC(=O)Nc1ccc(C=Cc2ccc([N+](=O)[O-])cc2)cc1 | -72.7% |
| COc1ccc(-c2cnc3c(c2)C(=O)N([C@@H](C)CO)C[C@H](C)[C@@H](CN(C)C(=O)C2CC2)O3)cc1 | -4.94% |
| CCCN1C[C@@H](C)[C@H](OC)CN(C)C(=O)c2cc(NC(=O)CC)ccc2OC[C@@H]1C | -0.843% |
| COc1cc2[nH]c(=S)n(Cc3ccc(F)cc3)c(=O)c2cc1OC | 11.2% |
| Cc1cc(=O)c2ccc(NC(=O)c3ccccc3)cc2[nH]1 | 9.56% |
| COc1cnc(-c2ccccn2)nc1Oc1ccc(C(C)(C)C)cc1 | 18.9% |
| COc1ccc(S(=O)(=O)Nc2ccc3c(c2)C(=O)N([C@H](C)CO)C[C@@H](C)[C@H](CN(C)C(=O)Nc2ccc4c(c2)OCO4)O3)cc1 | 0.75% |
| CCOc1ccccc1N1CCN(C(=O)COc2ccc3c(C)cc(=O)oc3c2)CC1 | 6.43% |
| COC(=O)C1=C(C)N(Cc2cccc(C(F)(F)F)c2)C(=NCc2ccccc2)NC1c1ccc(Cl)cc1 (stereo not given) | 36.5% |
| CC[C@]1(O)CC2CN(CCc3c([nH]c4ccccc34)[C@@](C(=O)OC)(c3cc4c(cc3OC)N(C=O)[C@H]3[C@@](O)(C(=O)OC)[C@H](OC(C)=O)[C@]5(CC)C=CCN6CC[C@]43[C@@H]65)C2)C1 (stereo not given in full) | 61.7% (active) |
| O=C(CCl)Nc1cccc(CP(=O)(c2ccccc2)c2ccccc2)c1 | 28.2% |
| COc1cccc(/C=C2\SC(=S)N(CCCC(=O)N3CCOCC3)C2=O)c1 | -15.9% |
| C[C@H]1CCCCO[C@@H](CN(C)Cc2ccc3c(c2)OCO3)[C@@H](C)CN([C@@H](C)CO)C(=O)c2cc(NC(=O)Nc3ccc(F)cc3)ccc2O1 | 73.8% (active) |
| C[C@@H]1CN([C@@H](C)CO)C(=O)Cc2cc(NC(=O)CCCCCC(=O)Nc3ccccc3N)ccc2O[C@@H]1CN(C)C(=O)NC1CCCCC1 | 2.61% |
| CC(=O)Nc1ccc2c(c1)C(=O)N(C)[C@H]1CC[C@H](CC(=O)NCc3ccccc3Cl)O[C@H]1CO2 | -1.68% |
| COc1cc(Cn2c3ccc(NC(=O)CC(C)c4ccccc4)cc3c(=O)n2C)ccc1F (stereo not given) | 11% |
| CC(=O)N(C)C[C@@H]1Oc2ncc(C#Cc3ccc(F)cc3)cc2C(=O)N([C@H](C)CO)C[C@@H]1C | -7.39% |
| CCCC(=O)Nc1ccc2c(c1)C(=O)N(C)[C@H]1CC[C@@H](CC(=O)NCC(F)(F)F)O[C@@H]1CO2 | 3% |
| CO[C@@H](CN(C)C(=O)Nc1ccc(F)cc1)[C@H](C)CN(Cc1ccccc1Cl)[C@@H](C)CO | 2.29% |

| Compound | inhibition |
| --- | --- |
| O=c1cc(-c2ccccc2)[nH]c2cc(F)ccc12 | 54.2% (active) |
| COc1cccc(S(=O)(=O)N(C)C[C@@H]2Oc3ncc(-c4cccc(C(=O)N(C)C)c4)cc3C(=O)N([C@H](C)CO)C[C@H]2C)c1 | -6.58% |
| CS(=O)(=O)N1CC2(C1)[C@H](c1ccccc1)[C@H](CO)N2Cc1ccc(F)cc1 | -3.95% |
| CC1(C(=O)Nc2cccnc2)Cc2c(-c3ccccc3)ccnc2O1 (stereo not given) | -3.3% |
| C[C@H](CO)N1C[C@H](C)[C@H](CN(C)CC2CCCCC2)OCCCC[C@H](C)Oc2ccc(NS(=O)(=O)c3ccc(F)cc3)cc2C1=O | -7.04% |
| COc1ccc(/C=C2/SC(=O)N(CCCCCC(=O)Nc3ccccc3C(=O)O)C2=S)cc1 | 55.1% (active) |
| CN(C)CC(=O)N1[C@@H](C#N)[C@@H](c2ccccc2-c2ccccc2F)[C@@H]1CO | -0.399% |
| CCC(=O)N1C[C@H](C)[C@@H](OC)CN(C)C(=O)c2cc(NC(=O)c3cnccn3)ccc2OC[C@@H]1C | 2.51% |
| O=C(N[C@H]1CC[C@H](CCNS(=O)(=O)c2ccc(F)cc2)O[C@H]1CO)c1cccnc1 | -0.681% |
| CC(C)(C)OC(=O)N(Cc1ccccc1)Cc1ccc(OCc2cccc(NC(=O)c3ccccc3)c2)cc1 | 11.8% |
| Cc1onc(-c2ccccc2)c1C(=O)N=C(N)c1ccc(Cl)cc1 | -16.4% |
| O=C(C1CCOCC1)N1CC(=O)N2[C@H](CO)[C@H](c3ccc(C#Cc4cccc(F)c4)cc3)[C@H]2C1 | 3.5% |
| COC(=O)C[C@H]1C=C[C@H](NC(=O)Nc2ccc(C(F)(F)F)cc2)[C@@H](CO)O1 | -13.7% |
| Cc1noc(C)c1NC(=O)N(C)C[C@@H]1Oc2ccc(NC(=O)CCN3CCOCC3)cc2CC(=O)N([C@H](C)CO)C[C@@H]1C | -3.43% |
| CO[C@@H]1CN(C)C(=O)c2cc(NC(=O)C3CC3)ccc2OC[C@H](C)N(CC2CC2)C[C@H]1C | -3.56% |
| COc1ccc(S(=O)(=O)N(C)C[C@H]2Oc3c(NS(=O)(=O)c4cccs4)cccc3C(=O)N([C@H](C)CO)C[C@@H]2C)cc1 | 0.582% |
| Clc1cccc(-c2nc(NCC3CCCO3)c3ccccc3n2)c1 (stereo not given) | 15.1% |
| C[C@@H]1CCCCO[C@@H](CN(C)Cc2ccncc2)[C@H](C)CN([C@H](C)CO)C(=O)c2cc(NC(=O)NC3CCCCC3)ccc2O1 | 0.242% |
| CC=Cc1ccc2n(c1=O)C[C@@H]1[C@@H](CO)[C@H](C(=O)N(C)C)N(CC3CCOCC3)[C@H]21 (mixture of isomers) | -1.84% |
| CCOc1ncccc1C(=O)Nc1ccc2c(c1)OCCO2 | -5.13% |
| C#CCNc1ccc(C(=O)OCC)cc1 | -46.2% |
| Cc1ccc(C)c(S(=O)(=O)N2CCN(c3ncnc4sccc34)CC2)c1 | 51.5% (active) |
